# Shown are actives, neighbours in structure and some others; about 1.1% of the full set was active somewhere.
# CBFb RUNX1 block: qHTS Assay for Compounds Blocking the Interaction Between CBF-beta and RUNX1 for the Treatment of Acute Myeloid Leukemia. AID 1477, 2009. Potency, µM (top dose mostly 59.8 µM), inactives show at the top dose activity, negative = inhibition, usual class: inhibitors. Runt-related transcription factor 1 (Homo sapiens) + Core-binding factor subunit beta …. AlphaScreen CBFb-His/RUNX1-biotin binding, biochemical. 230,000 tested, under 10 active; further: % of control where 0% means no effect
#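 AlphaScreen binding: CBFb-His and RUNX1-biotin (30 nM each) preincubated 20 min, compound added for 15 min, then nickel and streptavidin beads for 90 min, all at room temperature. Disruption of the interaction by any mechanism counts as activity.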
# MBNL1 CUG block: qHTS Assay for Inhibitors of MBNL1-poly(CUG) RNA binding | 280,000 compounds, 0.036% hits | AID 2675, 2010 | Potency, µM (doses to about 57.5 µM), inactives show at the highest dose activity change, negative = inhibition, actives largely listed as inhibitors | Muscleblind-like protein 1 (Homo sapiens), Q9NR56 | TR-FRET MBNL1-His/biotin-(CUG)12 binding, 665/545 ratio; active means well fitted inhibition curve with a large enough effect in the signal ratio, with a control signal flat, not every such curve was filed as active; inconclusive means small, poorly fitted or top-dose-only effect, or effect the other way, or a change in a side signal; inactive means no such curve, though single readings can be large or run the other way; the % refers to the signal ratio; further: potency means the concentration at half of the fitted maximal effect; on the % scale 0 is the no-effect control and ±100 the full control effect
#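 His-tagged MBNL1 binding to biotinylated (CUG)12 RNA was measured by TR-FRET using terbium anti-His antibody (0.055 ng/ul final) and streptavidin-XL665 (5 nM final). Compounds were titrated 92 nM to 58 uM; 60 min at room temperature.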
# NPSR antag: qHTS Assay for Antagonists of the Neuropeptide S Receptor: cAMP Signal Transduction. 220,000 compounds, 1% hits. AID 1461, 2008. CHO-NPSR cells, cAMP TR-FRET, antagonist mode. Potency, µM (titrated, usually from 38.3 µM), for the others: at the top dose activity change, negative = inhibition, usual class: inhibitors; further: potency means the concentration at half of the fitted maximal effect; on the % scale 0 is the no-effect control and ±100 the full control effect; nearly all actives have a fitted effect of over 50% in size
# Target sequence (Q6W5P4 whole entry, looked up): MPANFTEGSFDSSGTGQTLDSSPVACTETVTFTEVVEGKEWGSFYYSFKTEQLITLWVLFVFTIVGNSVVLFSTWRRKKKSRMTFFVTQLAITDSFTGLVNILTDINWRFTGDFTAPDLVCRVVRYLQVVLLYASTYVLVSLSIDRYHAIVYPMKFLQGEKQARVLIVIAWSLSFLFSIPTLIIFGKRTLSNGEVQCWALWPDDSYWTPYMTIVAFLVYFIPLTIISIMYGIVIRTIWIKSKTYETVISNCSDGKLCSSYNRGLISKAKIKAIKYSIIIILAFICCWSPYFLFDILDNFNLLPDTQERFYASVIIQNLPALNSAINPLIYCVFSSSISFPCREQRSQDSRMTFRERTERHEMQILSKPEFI
# HttQ103 aggreg: qHTS Multiplex Assay to Identify Dual Action Probes in a Cell Model of Huntington: Aggregate Formation (GFP); PC12 HttQ103-GFP aggregates, Acumen cytometry, 40 h; Potency, µM (top dose mostly 46.1 µM), for the others: top-dose activity change, negative = inhibition, actives largely listed as inhibitors; 220,000 compounds, 1.1% hits; further: potency means the concentration at half of the fitted maximal effect; on the % scale 0 is the no-effect control and ±100 the full control effect; nearly all actives have a fitted effect of over 60% in size
#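 Inducible Q103 Huntingtin exon 1–GFP PC12 line, 1500 cells/well in phenol red free DMEM with 5% equine and 5% calf serum. Tebufenozide 100 nM induced expression; compounds titrated; aggregates quantified by cytometry.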
# Lamin A splicing: qHTS Assay for Modulators of Lamin A Splicing. HeLa LMNA splicing GFP/RFP minigene ratio, 48 h. Potency, µM (top dose mostly 46.1 µM), inactives show at the highest dose ratio change, negative = inhibition, usual class: inhibitors. 200,000 compounds, 0.01% hits. AID 1487, 2009; active means well fitted inhibition curve with a large enough effect in the signal ratio, with a control signal flat, not every such curve was filed as active; inconclusive means small, poorly fitted or top-dose-only effect, or effect the other way, or a change in a side signal; the % refers to the signal ratio; further: potency means the concentration at half of the fitted maximal effect; on the % scale 0 is the no-effect control and ±100 the full control effect
#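 Read-out is the ratio of GFP to DsRed2 object intensity, acquired by 488 nm laser-scanning cytometry on HeLa lamin A-EGFP minigene reporter cells. Compound incubation 48 hrs at 37 °C in Opti-MEM with 2% FBS; DMSO 0.5% final.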
# HTT ATP protect: qHTS Multiplex Assay to Identify Dual Action Probes in a Cell Model of Huntington: Cytoprotection (ATP) | Potency, µM (titrated, usually from 56.4 µM), for the others: cytoprotection (ATP increase), most hits filed as activators | 230,000 compounds, 0.14% hits | PC12 HTT-Q103 induced, cytoprotection, ATP luminescence, 40 h; further: potency means the concentration at half of the fitted maximal effect; % of control where 0% means no effect; nearly all actives have a fitted effect of over 45% in size
#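 Rat PC12, Q103 Htt exon1-GFP fusion, ecdysone promoter; tebufenozide inducer 100 nM final; compound titration; qHTS, 1500 cells/well; ATPlite luminescent read.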
# Active calls of the source: *; ? = inconclusive; nt = not tested or not shown; ! = not confirmed by another sample; [ ] = dose if it differs, or a comment. Unless noted, the call rests on the fitted dose curve; in most records, active means well fitted curve in the direction sought with a large enough effect; inconclusive means small, poorly fitted or top-dose-only effect, or another doubt; inactive means no such curve, though single readings can be large; an effect the other way counts as inactive or inconclusive.
SMILES,CBFb RUNX1 block,MBNL1 CUG block,NPSR antag,HttQ103 aggreg,Lamin A splicing,HTT ATP protect
CC(C)NC(=O)CSc1nc(-c2cccs2)cc(-c2ccccc2)c1C#N,3%,?,10µM*,-6%,-4%,11%[1.9 µM]
COc1ccc2c(c1)C(=O)[C@H](OC(=O)NCCc1ccc(OC)c(OC)c1)[C@@H](c1ccc(OC)c(Br)c1)O2,2%,nt,nt,nt,nt,?
COc1ccc(Nc2nc3ccccc3nc2NS(=O)(=O)c2cccs2)c(OC)c1,3%,-6%,-26%,-17%[9.22 µM],nt,0%[10 µM]
CSc1ccc(/C=N/n2c(C3CCCCC3)n[nH]c2=S)cc1,nt,8%,nt,nt,nt,nt
CCc1ccc(/C=C/C(=O)c2c(C)cc(C)[nH]c2=O)cc1,5%,-5%,?,25µM*,?,9%[10 µM]
CCC(=O)Oc1c(C(=O)CC)cc2c(C)cc(=O)oc2c1C,-3%,0%,6%,13µM*,?,nt
O=C(NNC(=S)Nc1ccc(Cl)cc1)c1ccccc1OC(F)F,-12%,9%,0%,13µM*,?,nt
COc1ccc2cnoc(=O)c2c1OC,4%,nt,nt,nt,nt,-10%
O=C(NCc1cccnc1)/C(=C\c1ccc(-c2cccc(Cl)c2)o1)S(=O)(=O)c1ccccc1,-6%,-3%,?,-8%[9.22 µM],?,-6%[10 µM]
N/C(=N\OC(=O)c1cccs1)c1ccc(Cl)cc1,15%,0%,0%,25%[9.22 µM],nt,8%[10 µM]
CN(Cc1ccco1)c1ccnc(-c2cccc(C#N)c2)n1,nt,nt,nt,nt,26%,-46%
CCN1CCC[C@@H]1CNC(=O)c1c(OC)ccc(I)c1O,nt,nt,nt,nt,nt,-5%[1.9 µM]
CCN1C(=C2C(=O)c3ccccc3C2=O)C=Cc2ccccc21,-8%,?,-8%[46.1 µM],-19%[9.22 µM],-2%,-12%
CC[C@H](C)[C@H](NC(=O)[C@H](CCC(=O)O)NC(=O)CNC(=O)[C@@H](NC(=O)[C@H](CCC(=O)O)NC(=O)[C@H](CCC(=O)O)NC(=O)[C@H](CC(C)C)NC(=O)CNC(=O)[C@@H]1CCCN1C(=O)[C@H](CCC(=O)O)NC(=O)[C@@H](N)[C@@H](C)O)C(C)C)C(=O)N[C@@H](CCC(=O)O)C(=O)N[C@@H](CCC(N)=O)C(=O)N[C@@H](CCCCN)C(=O)N[C@@H](CCC(N)=O)C(=O)N[C@@H](CC(C)C)C(=O)N[C@@H](CCC(N)=O)C(=O)O,-5%,nt,nt,nt,nt,nt
CCOC(=O)c1sc(NC(=O)c2cc(-c3ccccc3C)nc3ccccc23)c(C#N)c1C,-1%,-4%,-20%[46.1 µM],5.6µM*,?,34%
CN(C)c1ccnc2sc(C(=O)c3ccc(Br)cc3)c(N)c12,-2%,7%,-17%,6%,nt,-40%
CCOC(=O)c1sc(NC(=O)c2ccncc2)c(C#N)c1C,7%,-19%,5%,20µM*,?,nt
CCOC(=O)c1nc(-c2ccc(OC)c(OC)c2)no1,-6%,nt,9%,0.63µM*,nt,-77%[10 µM]
O=C(Nc1ccc(F)cc1F)Nc1ccc(F)cc1F,8%,2%,-2%,1%[9.22 µM],-1%[46 µM],8%[10 µM]
CN(C)c1ccc(-c2nc(N(C)C)c3ccccc3n2)cc1,nt,nt,nt,nt,13µM*,-31%
C[C@@H]1C(=O)N(C)C(=O)c2nc[nH]c21,nt,nt,nt,nt,nt,-8%[1.9 µM]
O=c1[nH]cnc2c1ncn2C1OC(CO)C(O)C1O (configuration not stated),1%[21.7 µM],nt,nt,-6%,?,8.9µM*!
O=c1cnc2cnc(Nc3ccccc3)nc2n1C1CC1,nt,nt,nt,nt,13%,20µM*
COc1ccc(CN(CCC(c2ccccc2)c2ccc(OC(C)C)cc2)C(=O)CCl)cc1OC (configuration not stated),-7%,?,10µM*,?,?,10%[10 µM]
Cc1ccc(NC(=O)c2sc3nc(C)nc(N4CCN(c5ccccn5)CC4)c3c2C)c(C)c1,-7%,36%,13µM*,2%[9.22 µM],nt,-39%
Cc1c(Cl)c(S(N)(=O)=O)cc2c1=NC=NS=2(=O)O,nt,nt,nt,nt,nt,15%[10 µM]
